Shown are actives, neighbours in structure and some others; about 8.9% of the full set was active somewhere.
KB-3-1 tox = kills parental KB-3-1 adenocarcinoma cells; KB-3-1 viability, CellTiter-Glo ATP luminescence, 72 h; Potency, µM (series often up to 46.1 µM), usual class: cytotoxic; 400,000 tested, 1.4% active; AID 1347075; further: potency means the concentration at half of the fitted maximal effect; on the % scale 0 is the no-effect control and ±100 the full control effect; nearly all actives have a fitted effect of over 60% in size
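Cytotoxicity measured as CellTiter-Glo luminescence after 72 h at 37 C. Compound titrations were pinned onto drug-naive KB-3-1 parental adenocarcinoma cells grown in DMEM with 10% FBS, and normalized data fitted to concentration-response curves.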
KB-V1 cytotox = kills drug-selected multidrug resistant KB-V1 cells; KB-V1 MDR cells viability, CellTiter-Glo, 72 h; Potency, µM (series often up to 46.1 µM), most hits filed as cytotoxic; 400,000 tested, 3.4% active; AID 1347076; further: potency means the concentration at half of the fitted maximal effect; on the % scale 0 is the no-effect control and ±100 the full control effect; nearly all actives have a fitted effect of over 60% in size
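In this primary screen, KB-V1 cells overexpressing P-gp are incubated with library compounds (lowest to highest concentration) for 72 h at 37 degrees C before a luminescent ATP viability read.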
MCF10A rerep = DNA re-replication induction in MCF 10a cells | 350,000 tested, 2.9% active | Potency, µM (highest dose often 46.1 µM), for inactives: at the highest dose activity, positive = re-replication, usual class: activators | AID 624296 | MCF 10A DNA re-replication, Hoechst nuclear intensity, 48 h; further: potency means the concentration at half of the fitted maximal effect; % of control where 0% means no effect; nearly all actives have a fitted effect of over 50% in size
D3 ag = agonists of human D3 dopamine receptor; D3R DiscoveRx beta-arrestin cells, luminescence, 90 min; max activation, %; 410,000 tested, 0.58% active; in the data active means max activation above about 30%; further: 0% is about no effect
Target sequence (P35462 whole entry, looked up): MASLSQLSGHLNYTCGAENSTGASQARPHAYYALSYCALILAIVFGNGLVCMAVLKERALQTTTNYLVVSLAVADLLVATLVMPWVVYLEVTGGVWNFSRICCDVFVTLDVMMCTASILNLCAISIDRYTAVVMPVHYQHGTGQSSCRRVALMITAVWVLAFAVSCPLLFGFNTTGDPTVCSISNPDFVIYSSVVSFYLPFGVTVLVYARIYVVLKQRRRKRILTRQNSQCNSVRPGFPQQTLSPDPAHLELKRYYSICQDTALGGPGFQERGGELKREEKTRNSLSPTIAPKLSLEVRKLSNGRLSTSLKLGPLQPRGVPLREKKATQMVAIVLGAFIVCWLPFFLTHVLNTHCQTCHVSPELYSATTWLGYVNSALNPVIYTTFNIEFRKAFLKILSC
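Cells at 1500/well, incubated overnight, then treated with pinned compounds (dopamine as control) for 90 min at 37 degrees C. DiscoveRx reagent added for 30 - 60 minutes at room temperature; luminescence read.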
SW480 rereplic = induces DNA re-replication in SW480 colon adenocarcinoma cells. SW480 DNA re-replication, Hoechst DNA content imaging, 48 h. Potency, µM (highest dose often 46.1 µM), inactives show top-dose re-replication activation, actives largely listed as activators. 340,000 tested, 1.8% active; further: potency means the concentration at half of the fitted maximal effect; % of control where 0% means no effect; nearly all actives have a fitted effect of over 55% in size
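Image-based DNA-content assay: after two days of treatment, nuclei were labelled with the DNA dye Hoechst and imaged, and hits were compounds raising the count of nuclei showing high fluorescence intensity.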
D3 antag = blocks the human D3 dopamine receptor | P35462 | D3R cells, DiscoveRx beta-arrestin luminescence, antagonist mode; hits give low values | max response, negative = inhibition, % | 360,000 tested, 2.5% active; in the data active means max response below about -50%; inconclusive means no clear call, values can overlap the other calls; further: on the % scale 0 is the no-effect control and ±100 the full control effect
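Cells plated overnight at 1500 cells/well, then exposed to library compounds with dopamine controls for 90 minutes at 37 degrees C. DiscoveRx reagent added for 30–60 minutes at room temperature; luminescence read, quantitative HTS format.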
* marks the source's active call; other numbers are inactive results; i = inactive; ? = inconclusive; nt = not tested or not shown; [ ] = remark or other dose. Unless noted, the call rests on the fitted dose curve; in most records, active means well fitted curve in the direction sought with a large enough effect; inconclusive means small, poorly fitted or top-dose-only effect, or another doubt; inactive means no such curve, though single readings can be large; an effect the other way counts as inactive or inconclusive.

SMILES | KB-3-1 tox | KB-V1 cytotox | MCF10A rerep | D3 ag | SW480 rereplic | D3 antag
CCCCN(CC)CCCNC(=S)Nc1ccc2nc(N3CCN(C)CC3)cc(C)c2c1 | i | i | 3.9% | 6.5 | ? | ?
Cc1c(C)c2ccc(OCC(=O)Nc3ccc(S(N)(=O)=O)cc3)c(C)c2oc1=O | i | i | 18.4µM* | -3.3 | -1.0% | -0.5
Cc1ccc(SCc2ccc(C(=O)Nc3cc([N+](=O)[O-])ccc3C)cc2)cc1 | i | i | -7.1% | 2.5 | ? | 2.6
COc1cccc(/C=C/C(=O)c2ccc(C)c([N+](=O)[O-])c2)c1 | i | i | 6.51µM* | -9.2 | ? | -6.6
CCCS(=O)(=O)N1CCCC(c2nc(-c3cccc(OC)c3)no2)C1 (stereo not drawn) | i | 11.6µM* | -2.9% | -2.7 | 2.4% | -6.2
Cc1ncoc1C(=O)Nc1ccc2c(c1)OCCO2 | ? | i | -8.1% | -1.5 | -4.7% | 16.6
O=C(c1ccccc1)N1CCC(c2nc3ccccc3o2)CC1 | nt | nt | nt | -0.5 | nt | nt
CN(C)C(=O)CSc1nnc(-c2ccco2)n1-c1ccccc1 | i | i | 4.7% | 0.7 | -2.4% | 75.7
Cc1ccc(NC(=O)c2ccc(C)c(S(=O)(=O)N3CCCCCC3)c2)cc1 | ? | 20.6µM* | nt | 3.3 | nt | nt
COc1ccccc1CNc1ccc(-c2nc(C(C)C)no2)cc1[N+](=O)[O-] | i | i | nt | 4.0 | nt | nt
CN(C)c1ccc(NS(=O)(=O)c2cc(Cl)ccc2Cl)cc1 | ? | ? | ? | 2.7 | ? | 8.2
C[N+](C)(CCOc1ccccc1)Cc1cccs1 | nt | nt | nt | -13.4 | nt | nt
CCCn1c(NC(=O)c2cccc(C)c2C)nc2ccccc21 | ? | ? | ? | -0.4 | ? | -19.0
CC(C)n1c(CN(C)Cc2ccccc2)nc2c1c(=O)n(C)c(=O)n2C | i | ? | ? | 50.1* | -4.6% | 80.5
CCN(CC)C(=O)C1=C(C)Nc2nc3ccccc3n2C1c1cccc(Cl)c1 (stereo not drawn) | i | i | nt | 2.0 | nt | nt
Cc1cccc(C)c1N1CCN(C(c2cc3ccccc3o2)c2nnnn2C(C)(C)C)CC1 (stereo not drawn) | 5.8µM* | 2.59µM* | nt | 0.9 | nt | -20.6
COC(=O)c1ccc(NC(=O)CC2C(=O)N(c3ccc(Cl)cc3)C(=O)N2Cc2cccs2)cc1 (stereo not drawn) | nt | nt | nt | 6.0 | nt | nt
COc1cccc(C2=NS(=O)(=O)N(C)C(C(=O)Nc3cccc(O)c3)=C2)c1 | i | i | nt | -3.0 | nt | nt
Cc1ccccc1OCC(=O)OCc1cc(=O)n2nc(-c3cccs3)sc2n1 | i | i | nt | 0.1 | nt | nt
COc1ccc(OCc2nc3ccccc3n2C(C)c2ccccc2)cc1 (stereo not drawn) | i | i | nt | -1.1 | nt | nt
COc1cccc(NC(=O)Cn2c(=O)n(Cc3ccccc3)c(=O)c3c2c2cc(C)ccc2n3C)c1 | i | i | nt | 2.0 | nt | nt
CC1(c2ccc(Cl)cc2)NC(=O)N(CC(=O)NCCC2=CCCCC2)C1=O (stereo not drawn) | i | ? | 16.8% | -7.8 | 0.164µM* | 5.6
Cc1ccc(/C=C/C(=O)c2cc(Br)ccc2OC(=O)c2ccco2)cc1 | i | ? | 16.4µM* | -7.0 | ? | -28.4
O=c1cc(N2CCCCC2)c(-c2ccccc2)nn1Cc1ccc(Cl)cc1 | ? | ? | 16.4µM* | -2.0 | ? | -15.3
COc1ccc(OCCN2CCC(C(=O)NC(C)c3cccc4ccccc34)CC2)cc1 (stereo not drawn) | i | i | nt | -11.4 | nt | ?
SMILES | KB-3-1 tox | KB-V1 cytotox | MCF10A rerep | D3 ag | SW480 rereplic | D3 antag
c1ccc(CN2c3ccccc3-c3nc4ccccc4n3C2c2ccccn2)cc1 (stereo not drawn) | i | i | 0.7% | 3.9 | -20.8% | -0.8
CN(C)S(=O)(=O)c1cccc(-c2nnc(-c3ccccc3)o2)c1 | i | 23.1µM* | 17.4% | -18.3 | 0.6% | -8.0
O=C(NCCN1CCN(c2ccccc2)CC1)Nc1ccccc1Cl | i | i | 16.3% | 6.6 | -9.6% | -83.0*
Cc1ccc(C2C(=O)N(C3CCCC3)CC(=O)N2C2CCCCC2)cc1 (stereo not drawn) | i | 2.91µM* | 7.5% | -2.4 | 3.4% | 13.0
Cc1ccc(S(=O)(=O)NC(C)(C)CN2CCC(Cc3ccccc3)CC2)cc1 | ? | i | ? | -19.0 | ? | -58.8*
CCc1nc2c(OCc3ccc(Cl)cc3)cccn2c1N(C)C(=O)c1ccco1 | ? | ? | nt | -16.5 | nt | -51.1*
Cc1cc(-n2cccn2)ccc1CN1CCN(CC(C)C)C(CCO)C1 (stereo not drawn) | i | i | 10.0% | -15.6 | 12.6% | -23.6
COc1ccc(/C=N\NC(=O)C2COc3ccccc3O2)cc1O (stereo not drawn) | i | ? | ? | -9.5 | 20.3% | -23.9
O=C(CN1C(=O)COc2ccc(Cl)cc21)Nc1ccc(F)cc1 | i | i | nt | 5.2 | nt | nt
Cc1nc(-n2[nH]c3c(c2=O)CCCC3)[nH]c(=O)c1Cc1ccccc1 | ? | 2.59µM* | 20.6µM* | -14.1 | 9.2µM* | -60.9*
Cc1cc(C)c(Cn2c3ccccc3c3cnn(CC(=O)NC4CCC(C)CC4)c(=O)c32)c(C)c1 (stereo not drawn) | i | i | nt | -7.4 | nt | nt
O=C1C=CC(=O)N1 | i | i | 66.3% | -84.8 | 4.6% | -82.6*
CC(C)c1ccc(NC(=O)c2ccc3oc(=O)c(S(=O)(=O)c4ccc(F)cc4)cc3c2)cc1 | i | i | nt | -8.5 | nt | nt
CCN(CC)S(=O)(=O)c1cccc(NC(=O)CNc2cccc(S(=O)(=O)N3CCOCC3)c2)c1 | 1.3µM* | 20.6µM* | 15.1% | 2.2 | 5.6% | 55.8
O=C1CC(c2ccccc2)Cc2nc3nc(C(F)(F)F)nn3cc21 (stereo not drawn) | i | i | 0.6% | -4.8 | -8.9% | -12.1
CCc1ccc(CN(C)C(=O)c2cc(COc3cccc4cnccc34)on2)cc1 | ? | i | 20.6µM* | 6.1 | -9.5% | 7.9
CCOCCCn1c(SCC(=O)Nc2cc(C)ccc2C)nc2c(oc3ccccc32)c1=O | i | i | nt | 5.3 | nt | nt
O=C(O)c1ccccc1SCC(=O)N1CCc2ccccc21 | i | i | 16.4µM* | 0.9 | 27.5% | -7.5
Cc1c(/C=N/Nc2nc3ccccc3[nH]2)c2ccccc2n1C | ? | ? | 16.4µM* | -17.3 | ? | ?
Clc1ccc(Cn2c(-c3cccnc3Cl)nc3ccccc32)cc1 | i | i | 19.0% | 1.0 | 12.0% | 8.3
COc1ccccc1N1CCN(Cc2ccc(-c3ccccc3[N+](=O)[O-])o2)CC1 | i | i | -0.5% | -16.4 | -2.0% | -85.6*
COC(=O)/C=c1\sc2ncnn2c1=O | i | i | 11.2µM* | 3.2 | -11.2%[9.22 µM] | -68.8*
Cc1cc(NC(=O)C2CCCN(S(=O)(=O)c3cn(C)cn3)C2)ccc1Br (stereo not drawn) | nt | nt | nt | 10.6 | nt | nt
Cc1ccc(S(=O)(=O)c2c(CO)c(-c3ccccc3)nn2C)cc1 | ? | 14.6µM* | -0.7% | 3.3 | ? | -1.9
CCn1c(CN2CCN(C)CC2)nc2cc(NC(=O)c3ccc([N+](=O)[O-])cc3)ccc21 | i | ? | nt | -6.4 | nt | nt
